proKLK7 act: proKLK7 zymogen activators, primary screen, biochemical, fluorescence intensity; 370,000 compounds, 0.9% hits; activation, % at 7 µM; purified proKLK7, EDANS-DABCYL substrate fluorescence; 100% is mature enzyme control, 0% vehicle; Kallikrein-7 (Homo sapiens), P49862;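 active means activation above the mean of all tested compounds plus 3 SD, computed per campaign excluding outliers beyond control limits, cut at about 13% in these data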
Target sequence (P49862 whole entry, looked up): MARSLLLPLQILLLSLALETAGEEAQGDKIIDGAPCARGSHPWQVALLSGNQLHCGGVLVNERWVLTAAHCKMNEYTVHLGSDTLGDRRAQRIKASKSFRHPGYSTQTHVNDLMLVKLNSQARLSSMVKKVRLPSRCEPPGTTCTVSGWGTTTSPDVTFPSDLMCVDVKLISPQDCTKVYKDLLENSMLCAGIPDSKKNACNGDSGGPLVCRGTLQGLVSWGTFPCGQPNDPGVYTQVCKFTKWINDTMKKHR
ADAM10 inh: human ADAM10 inhibitors, primary screen, biochemical, QFRET, HTS | recombinant ADAM10, EDANS/DABCYL FRET peptide cleavage, 3 h | inhibition, % at 7 µM | 370,000 compounds, 0.62% hits | AID 720582, 2013;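 active means inhibition above a per-campaign cutoff equal to the mean of compounds falling between control-based bounds plus 3 SD, cut at about 20% in these data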
GRIN3A LBD mod: binders of NR3A ligand-binding domain, primary screen, biophysical, differential scanning fluorimetry, uHTS. Glutamate receptor ionotropic, NMDA 3A (GRIN3A) ligand-binding domain. NR3A LBD differential scanning fluorimetry, Tm shift; 0% = protein alone, 100% = glycine-bound protein. Tm shift relative to glycine control, % at 25 µM. AID 1259313, 2017. 340,000 compounds, 2.5% hits;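 active means melting temperature shift of at least 10% of the positive control shift, at one fixed dose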
ADAM17 inh: ADAM17 inhibitors, primary screen, biochemical, QFRET; Disintegrin and metalloproteinase domain-containing protein 17 (Homo sapiens), P78536; recombinant ADAM17, EDANS/DABCYL FRET peptide cleavage; inhibition, % at 6.95 µM; 370,000 compounds, 0.83% hits;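 active means inhibition above the mean of compounds lying between control limits plus 3 SD, set per campaign, cut at about 8.5% in these data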
FAS TE block: FAS thioesterase domain inhibitors, primary screen, biochemical, fluorescence intensity, uHTS; AID 602261, 2012; 360,000 compounds, 0.67% hits; inhibition, % at 15 µM; Fatty acid synthase (Homo sapiens), P49327; recombinant FAS-TE, OMFH fluorogenic substrate, fluorescence endpoint;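 active means compounds whose normalised, plate-corrected inhibition of enzyme fluorescence in the single-dose primary screen is 50% or more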
proKLK7 act conf: proKLK7 zymogen activators, confirmation, biochemical, fluorescence intensity, triplicate. shares compounds with proKLK7 act. purified proKLK7, EDANS-DABCYL substrate fluorescence; scaled: vehicle 0, mature enzyme 100. 3,200 compounds, 68% hits. activation, % at 7 µM;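 active means activation, as change over the incubation, above the mean of all tested compounds plus 3 SD, cut at about 13% in these data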
EDANS-DABCYL int: EDANS-DABCYL substrate optical interference, artefact control for kallikrein-7 zymogen activator project, biochemical, fluorescence intensity, high throughput. no enzyme, 4 h; solvent 0%, active enzyme control 100%. 3,200 compounds, 80% hits. shares compounds with proKLK7 act. activation, % at 7 µM;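 active means activation above the all-compound mean plus 3 SD, ignoring values outside control-based bounds, cut at about 4.8% in these data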;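 further: value is the 4 h activation minus the activation read at time zero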
Hits are given with their value; - = inactive; . = no result shown. An excerpt weighted towards active compounds, which were near 4.6% of everything screened.

SMILES | proKLK7 act | ADAM10 inh | GRIN3A LBD mod | ADAM17 inh | FAS TE block | proKLK7 act conf | EDANS-DABCYL int
CC(/C=N/NC(=O)c1cccs1)=C\c1ccccc1 | - | - | - | - | - | . | .
CC(C)CNS(=O)(=O)/C=C/c1ccccc1CCNC(=O)OC(C)(C)C | - | - | . | - | . | . | .
Oc1ccccc1C=Nn1c(-c2ccccc2F)n[nH]c1=S | - | - | . | - | . | . | .
COc1ccccc1NS(=O)(=O)c1cccc(C(=O)N/N=C/c2cn(-c3ccccc3)nc2-c2ccccc2)c1 | 17.9 | - | - | - | - | - | -
O=c1ccc2ccc(O)cc2o1 | 51 | - | - | - | - | 64 | 70
O=c1c2ccccc2oc2ccc(NCCCN3CCOCC3)cc12 | - | - | - | - | - | . | .
COc1ccc(-c2cc(C(=O)Nc3ccc(C(N)=O)cc3)c3ccccc3n2)cc1OC | 18 | - | - | - | - | - | -
N#CCC(=O)N1CC2(CC(c3cccc(NC(=O)COc4ccc(Cl)cc4)c3)=NO2)C[C@@H]1C(N)=O (stereo partly specified) | - | - | - | - | - | . | .
O=C(c1ccco1)N1CCN(Cc2cc(=O)oc3cc(O)ccc23)CC1 | 90 | - | - | - | - | 57 | 68
CCCCCCCCN1C(=O)[C@@H](CC(=O)NCc2ccccc2)C[C@@]2(C(=O)OC)C1=C[C@H](COCc1ccccc1)O[C@@H]2C | - | - | . | - | . | . | .
COc1ccc(OC)c(/C=N/NC(=O)C(O)c2ccccc2)c1 (stereo unspecified) | 40.5 | - | - | - | - | 34.2 | 35.9
Cc1ccc(C23OCCN2CCn2nc4ccccc4c23)cc1 (stereo unspecified) | 43.9 | - | - | - | - | - | -
Cc1ccc(-n2c(SCc3cccc(F)c3)nc3sc4c(c3c2=O)CCCC4)cc1 | - | - | . | - | . | . | .
COc1ccc(C(=O)Nn2c(C)nc3ccccc3c2=O)cc1 | - | - | - | - | - | . | .
CCN(CC)CCNC(=O)c1ccccc1N | - | - | - | - | - | . | .
Cc1coc2c(C)c3oc(=O)c(CCC(=O)N[C@@H](C)C(=O)N[C@@H](Cc4ccccc4)C(=O)O)c(C)c3cc12 | 23 | - | - | - | - | 41 | 37
Cc1cc(NC(=O)/C=C/c2cccc(F)c2)n(-c2nc3ccccc3[nH]2)n1 | - | - | - | - | - | . | .
CCN(CC)S(=O)(=O)c1ccc(N2CCOCC2)c(NC(=O)c2ccc(OC)c([N+](=O)[O-])c2)c1 | - | - | - | - | - | . | .
O=C(N/N=C/c1c[nH]c2ccccc12)c1[nH]c2ccc(Br)cc2c1-c1ccccc1 | 84 | - | 27 | - | - | - | -
CCOC(=O)NN1C(=O)c2ccccc2NC1c1cccs1 (stereo unspecified) | 14 | - | - | - | - | 16 | 15
COc1cc2c(cc1OC)CN(C1CCCN(Cc3cccc(C(C)=O)c3)C1)CC2 (stereo unspecified) | 22.9 | - | - | - | - | - | 11.5
O=C1CCC[C@H]2C[C@H](NCc3ccccc3F)CC[C@]23CCCN13 | . | - | . | - | . | . | .
COCCn1c(=NC(=O)c2ccc(S(=O)(=O)N3CCc4ccccc4C3)cc2)sc2cc(S(N)(=O)=O)ccc21 | 305 | - | 25 | - | - | 63 | 80
COc1ccc(-c2cc(C(=O)N3CCOCC3)c3cc(C)ccc3n2)cc1 | 64 | - | - | - | - | 15 | 21
Cc1oc2c(CN3CCCCC3C)c(O)ccc2c(=O)c1-c1ccccc1 (stereo unspecified) | 34 | - | - | - | - | 47 | 59
SMILES | proKLK7 act | ADAM10 inh | GRIN3A LBD mod | ADAM17 inh | FAS TE block | proKLK7 act conf | EDANS-DABCYL int
Cc1cc(-c2nc3ccccc3s2)ccc1N | 40.6 | - | - | - | - | - | -
COc1ccc(/C=C/C(=O)NC2=NCCS2)cc1OC | 15.1 | - | - | - | - | 48.1 | 46.8
COc1ccc(OC)c(S(=O)(=O)N2CCCCC2C(=O)N2CCN(c3ccc(F)cc3)CC2)c1 (stereo unspecified) | - | - | . | - | . | . | .
O=C(Oc1ccc2ccc(=O)oc2c1)c1ccco1 | 179.6 | - | - | - | - | 705.4 | 729.3
CC(=O)CSc1nc2ccc(Nc3nc(N4CCOCC4)nc(N4CCOCC4)n3)cc2s1 | - | - | - | - | - | . | .
C=CCNC(=S)NC(=O)c1oc2ccccc2c1C | - | - | - | - | - | . | .
CSc1nnc(-c2cccn(Cc3ccccc3)c2=O)o1 | 12.7 | - | - | - | - | 25.7 | 38.1
O=C(Cn1nnc(N2CCOCC2)n1)NN=Cc1ccccc1Cl | - | - | . | - | . | . | .
Nc1cccc(-c2cccc3nncn23)c1 | 29 | - | . | - | - | - | -
O=C(Nc1ccc(OCc2ccccc2)cc1)c1ccccc1 | - | - | - | - | - | . | .
C[C@H]1[C@H](c2ccccc2)Oc2cccc(NCCc3ccccc3)c2S(=O)(=O)N1Cc1ccc(F)cc1 | - | - | . | - | . | . | .
O=C(NCc1ccccc1)[C@H]1CCCN1C(=O)[C@H]1CCCN1C(=O)c1ccc(Cl)cc1 | - | - | . | - | . | . | .
COc1cc(OC)c2c(C)c(Cl)c(=O)oc2c1 | 14.9 | - | - | - | - | 78.2 | 71.7
CCN(CC)CCCNc1oc(-c2cccc(Cl)c2)nc1C#N | 41 | - | - | - | - | - | 18
Cc1nc(N)sc1C(=O)N/N=C/c1ccc([N+](=O)[O-])cc1 | - | - | - | - | - | . | .
CSc1ccc(-c2cccc3nncn23)cc1 | 21 | - | . | - | - | 26 | 25
COc1ccc2nccc(C(N)=O)c2c1 | 12.8 | - | - | - | - | 26.2 | 26.4
CC1CCN(C(=O)c2cc3c(=O)n4ccccc4nc3s2)CC1 | 23.3 | - | - | - | - | 23.1 | 25.9
C/C(=N\NC(=O)CNc1cccc2ccccc12)c1ccccc1 | 46.1 | - | - | - | - | - | -
CSc1ncc(CN2CCc3c([nH]c4ccccc34)C2C(C)(C)C)cn1 (stereo unspecified) | - | - | - | - | - | . | .
CC(=O)c1cc2ccc(O)cc2oc1=O | 20 | - | - | - | - | 27 | 32
O=C(COc1ccc(F)cc1Cl)Nc1nnc(-c2ccc(F)c(F)c2)o1 | . | - | . | - | . | . | .
CCOC(=O)c1ccc(NC(=O)CSc2nnc(SCc3cccc4ccccc34)s2)cc1 | - | - | . | - | . | . | .
COc1ccc(-c2ccc3c(n2)CCCN3S(=O)(=O)c2ccccc2)cc1 | - | - | . | - | . | . | .
